Results published in paper PMC7862700, “An all-to-all approach to the identification of sequence-specific readers for epigenetic DNA modifications on cytosine”.

Key:
Assay in all cases: DAPPL (digital affinity profiling via proximity ligation, sequencing); 10 mM Tris-HCl pH 7.5, 50 mM NaCl, 1 mM DTT, 4% glycerol, room temperature, 30 min; GST-TFs on glutathione beads, 16-mer random dsDNA library, 0.1% formaldehyde crosslink after washing; high values mean tight binding
FEV = biological target: T1, FEV (Homo sapiens, UniProt Q99581 1-238); settings: protein: recombinant; tags: N-terminal GST; dsDNA, one strand shown
T1 sequence: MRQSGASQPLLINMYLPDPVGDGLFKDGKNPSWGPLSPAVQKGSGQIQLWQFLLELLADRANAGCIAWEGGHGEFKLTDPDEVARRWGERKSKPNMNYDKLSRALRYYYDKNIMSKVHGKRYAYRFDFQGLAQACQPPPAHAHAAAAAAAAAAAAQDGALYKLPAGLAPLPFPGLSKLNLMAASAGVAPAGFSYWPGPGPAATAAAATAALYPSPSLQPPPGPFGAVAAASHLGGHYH
How it was run: (§1)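 A tag-only sample was pooled with DNA-barcoded human transcription factors that had been expressed in yeast as GST fusions and captured on glutathione beads. The pools were incubated for 30 min at room temperature with 200 nmole of a random double-stranded 16-mer DNA library in Tris/NaCl/DTT/glycerol buffer, then washed, crosslinked with 0.1% formaldehyde, proximity-ligated (BsaI/T4 ligase, 1 h, 37 °C), PCR-amplified and sequenced on an Illumina NextSeq500. Binding signal is each hexamer's read frequency for a factor divided by its frequency for the tag-only sample.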

ETV5 = ETV5 (Homo sapiens, UniProt P41161 1-510); settings: protein: recombinant; tags: N-terminal GST; dsDNA, one strand shown
How it was run: as §1

HSF1 = HSF1 (Homo sapiens, UniProt Q00613 1-529); settings: protein: recombinant; tags: N-terminal GST; chain copies: 3; dsDNA, one strand shown
How it was run: as §1

SPIC = biological target: T2, SPIC (Homo sapiens, UniProt Q8N5J4 1-248); settings: protein: recombinant; tags: N-terminal GST; dsDNA, one strand shown
T2 sequence: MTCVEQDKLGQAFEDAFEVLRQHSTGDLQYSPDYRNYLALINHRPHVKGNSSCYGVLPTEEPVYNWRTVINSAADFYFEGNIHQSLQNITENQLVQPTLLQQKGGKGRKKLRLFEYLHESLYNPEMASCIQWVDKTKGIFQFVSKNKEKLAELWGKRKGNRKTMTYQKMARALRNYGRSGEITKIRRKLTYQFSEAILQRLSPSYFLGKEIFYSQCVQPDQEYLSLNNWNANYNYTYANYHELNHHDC
How it was run: as §1

ELF4 = ELF4 (Homo sapiens, UniProt Q99607 1-663); settings: protein: recombinant; tags: N-terminal GST; dsDNA, one strand shown
How it was run: as §1

ELK4 = biological target: T3, ELK4 (Homo sapiens, UniProt P28324-2 1-405); settings: protein: recombinant; tags: N-terminal GST; dsDNA, one strand shown
T3 sequence: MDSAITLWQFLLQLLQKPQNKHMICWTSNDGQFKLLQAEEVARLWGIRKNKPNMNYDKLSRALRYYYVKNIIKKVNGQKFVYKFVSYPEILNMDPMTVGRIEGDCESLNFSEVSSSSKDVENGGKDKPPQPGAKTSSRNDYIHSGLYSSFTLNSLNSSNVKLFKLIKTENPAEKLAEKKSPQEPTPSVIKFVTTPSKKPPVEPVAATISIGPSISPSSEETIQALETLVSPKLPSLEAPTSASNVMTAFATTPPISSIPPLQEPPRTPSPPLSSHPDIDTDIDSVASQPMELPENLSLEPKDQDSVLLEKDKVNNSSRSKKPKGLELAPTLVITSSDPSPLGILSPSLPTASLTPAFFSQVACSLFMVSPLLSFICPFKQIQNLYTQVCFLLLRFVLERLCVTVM
How it was run: as §1

ETV2 = biological target: T4, ETV2 (Homo sapiens, UniProt O00321 1-342); settings: protein: recombinant; tags: N-terminal GST; dsDNA, one strand shown
T4 sequence: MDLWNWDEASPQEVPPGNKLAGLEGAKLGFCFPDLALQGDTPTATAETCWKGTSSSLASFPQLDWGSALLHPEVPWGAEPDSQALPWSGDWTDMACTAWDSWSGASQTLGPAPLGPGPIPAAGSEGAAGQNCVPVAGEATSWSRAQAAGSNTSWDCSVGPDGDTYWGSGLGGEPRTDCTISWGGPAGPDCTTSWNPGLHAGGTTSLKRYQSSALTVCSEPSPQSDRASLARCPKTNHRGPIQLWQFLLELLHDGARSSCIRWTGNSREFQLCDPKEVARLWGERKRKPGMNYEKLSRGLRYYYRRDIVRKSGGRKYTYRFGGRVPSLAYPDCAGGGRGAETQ
How it was run: as §1

ELF3 = biological target: T5, ELF3 (Homo sapiens, UniProt P78545 1-371); settings: protein: recombinant; tags: N-terminal GST; dsDNA, one strand shown
T5 sequence: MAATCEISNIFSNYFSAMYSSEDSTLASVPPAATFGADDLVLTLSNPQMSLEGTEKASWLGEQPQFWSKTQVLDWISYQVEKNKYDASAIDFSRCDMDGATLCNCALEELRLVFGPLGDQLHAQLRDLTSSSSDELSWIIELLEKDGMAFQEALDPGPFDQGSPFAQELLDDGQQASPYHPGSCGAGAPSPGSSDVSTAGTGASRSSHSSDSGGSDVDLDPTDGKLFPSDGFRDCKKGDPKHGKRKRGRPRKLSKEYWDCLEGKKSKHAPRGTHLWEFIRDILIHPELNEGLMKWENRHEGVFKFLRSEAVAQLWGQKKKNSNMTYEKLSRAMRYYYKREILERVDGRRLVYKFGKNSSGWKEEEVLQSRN
How it was run: as §1

CRX = CRX (Homo sapiens, UniProt O43186 1-299); settings: protein: recombinant; tags: N-terminal GST; dsDNA, one strand shown
How it was run: as §1

ETV1 = ETV1 (Homo sapiens, UniProt P50549 1-477); settings: protein: recombinant; tags: N-terminal GST; dsDNA, one strand shown
How it was run: as §1

ERF = biological target: T6, ERF (Homo sapiens, UniProt P50548 1-548); settings: protein: recombinant; tags: N-terminal GST; dsDNA, one strand shown
T6 sequence: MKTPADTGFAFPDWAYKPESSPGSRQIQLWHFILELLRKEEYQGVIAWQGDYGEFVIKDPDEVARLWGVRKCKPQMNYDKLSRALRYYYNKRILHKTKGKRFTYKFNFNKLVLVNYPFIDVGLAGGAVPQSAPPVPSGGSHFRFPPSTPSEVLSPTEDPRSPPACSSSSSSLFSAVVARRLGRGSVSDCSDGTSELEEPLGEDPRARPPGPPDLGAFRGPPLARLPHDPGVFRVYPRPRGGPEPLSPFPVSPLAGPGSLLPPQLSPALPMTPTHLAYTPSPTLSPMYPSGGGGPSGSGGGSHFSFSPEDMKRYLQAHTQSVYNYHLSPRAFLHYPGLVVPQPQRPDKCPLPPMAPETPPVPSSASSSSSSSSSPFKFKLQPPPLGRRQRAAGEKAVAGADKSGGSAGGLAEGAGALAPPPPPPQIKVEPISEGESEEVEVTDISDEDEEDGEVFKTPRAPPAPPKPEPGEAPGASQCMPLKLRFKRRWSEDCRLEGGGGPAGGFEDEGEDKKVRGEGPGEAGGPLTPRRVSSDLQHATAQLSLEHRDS
How it was run: as §1

ETV3L = biological target: T7, ETV3L (Homo sapiens, UniProt Q6ZN32 1-361); settings: protein: recombinant; tags: N-terminal GST; dsDNA, one strand shown
T7 sequence: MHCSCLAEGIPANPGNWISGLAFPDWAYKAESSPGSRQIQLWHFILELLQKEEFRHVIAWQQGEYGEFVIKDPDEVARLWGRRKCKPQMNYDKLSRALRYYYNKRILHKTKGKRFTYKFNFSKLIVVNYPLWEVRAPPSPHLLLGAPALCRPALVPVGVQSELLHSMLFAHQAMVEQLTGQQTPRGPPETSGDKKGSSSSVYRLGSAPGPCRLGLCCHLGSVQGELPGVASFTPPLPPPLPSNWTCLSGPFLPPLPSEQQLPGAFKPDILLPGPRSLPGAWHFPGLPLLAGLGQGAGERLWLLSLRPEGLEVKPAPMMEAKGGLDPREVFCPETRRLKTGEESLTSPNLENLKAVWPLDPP
How it was run: as §1

ETS2 = biological target: T8, ETS2 (Homo sapiens, UniProt P15036 1-469); settings: protein: recombinant; tags: N-terminal GST; dsDNA, one strand shown
T8 sequence: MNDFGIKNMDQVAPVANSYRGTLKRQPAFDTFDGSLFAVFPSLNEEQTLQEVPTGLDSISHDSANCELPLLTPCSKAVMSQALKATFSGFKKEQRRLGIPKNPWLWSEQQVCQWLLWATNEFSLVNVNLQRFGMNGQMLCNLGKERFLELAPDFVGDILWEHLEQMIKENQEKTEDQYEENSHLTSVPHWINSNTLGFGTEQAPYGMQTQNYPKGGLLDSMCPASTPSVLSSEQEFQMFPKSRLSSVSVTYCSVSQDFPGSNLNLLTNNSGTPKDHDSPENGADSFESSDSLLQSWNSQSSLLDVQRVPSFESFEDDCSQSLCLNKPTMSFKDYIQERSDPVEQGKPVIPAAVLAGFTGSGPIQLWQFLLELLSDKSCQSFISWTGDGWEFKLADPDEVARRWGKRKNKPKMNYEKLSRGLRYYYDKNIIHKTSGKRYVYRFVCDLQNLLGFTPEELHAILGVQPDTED
How it was run: as §1

SPDEF = biological target: T9, SPDEF (Homo sapiens, UniProt O95238 1-335); settings: protein: recombinant; tags: N-terminal GST; dsDNA, one strand shown
T9 sequence: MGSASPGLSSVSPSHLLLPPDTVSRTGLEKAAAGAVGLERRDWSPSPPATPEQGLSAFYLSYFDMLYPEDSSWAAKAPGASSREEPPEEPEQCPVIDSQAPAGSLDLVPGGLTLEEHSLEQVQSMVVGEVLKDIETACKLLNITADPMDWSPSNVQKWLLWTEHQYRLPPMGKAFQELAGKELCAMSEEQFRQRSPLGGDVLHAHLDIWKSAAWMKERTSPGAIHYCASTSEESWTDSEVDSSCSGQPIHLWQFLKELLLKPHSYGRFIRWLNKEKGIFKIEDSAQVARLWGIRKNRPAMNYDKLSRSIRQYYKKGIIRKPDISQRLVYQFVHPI
How it was run: as §1

ETV7 = biological target: T10, ETV7 (Homo sapiens, UniProt Q9Y603 1-341); settings: protein: recombinant; tags: N-terminal GST; dsDNA, one strand shown
T10 sequence: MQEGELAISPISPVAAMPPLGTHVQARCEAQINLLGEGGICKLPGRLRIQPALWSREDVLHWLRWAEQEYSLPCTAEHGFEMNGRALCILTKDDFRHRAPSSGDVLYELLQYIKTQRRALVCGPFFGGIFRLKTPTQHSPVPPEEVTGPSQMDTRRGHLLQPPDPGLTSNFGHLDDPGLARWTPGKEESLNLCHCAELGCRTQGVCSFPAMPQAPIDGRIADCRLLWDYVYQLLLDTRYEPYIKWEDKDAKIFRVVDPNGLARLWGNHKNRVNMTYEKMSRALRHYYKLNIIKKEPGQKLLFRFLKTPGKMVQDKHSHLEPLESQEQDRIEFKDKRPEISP
How it was run: as §1

ELF5 = biological target: T11, ELF5 (Homo sapiens, UniProt Q9UKW6-2 1-255); settings: protein: recombinant; tags: N-terminal GST; dsDNA, one strand shown
T11 sequence: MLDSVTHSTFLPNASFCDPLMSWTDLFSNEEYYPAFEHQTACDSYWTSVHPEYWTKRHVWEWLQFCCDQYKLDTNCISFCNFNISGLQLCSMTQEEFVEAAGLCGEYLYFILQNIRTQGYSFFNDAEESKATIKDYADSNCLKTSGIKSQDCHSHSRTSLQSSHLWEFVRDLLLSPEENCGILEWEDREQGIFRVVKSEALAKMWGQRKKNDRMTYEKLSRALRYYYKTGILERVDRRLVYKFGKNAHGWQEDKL
How it was run: as §1

ETV3 = biological target: T12, ETV3 (Homo sapiens, UniProt P41162-2 1-143); settings: protein: recombinant; tags: N-terminal GST; dsDNA, one strand shown
T12 sequence: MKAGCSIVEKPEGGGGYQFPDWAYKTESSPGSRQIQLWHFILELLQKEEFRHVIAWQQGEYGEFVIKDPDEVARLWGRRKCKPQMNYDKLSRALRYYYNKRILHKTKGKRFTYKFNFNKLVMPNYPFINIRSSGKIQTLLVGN
How it was run: as §1

ETV6 = ETV6 (Homo sapiens, UniProt P41212 1-452); settings: protein: recombinant; tags: N-terminal GST; dsDNA, one strand shown
How it was run: as §1

Chain of ETV6 (P41212 whole entry): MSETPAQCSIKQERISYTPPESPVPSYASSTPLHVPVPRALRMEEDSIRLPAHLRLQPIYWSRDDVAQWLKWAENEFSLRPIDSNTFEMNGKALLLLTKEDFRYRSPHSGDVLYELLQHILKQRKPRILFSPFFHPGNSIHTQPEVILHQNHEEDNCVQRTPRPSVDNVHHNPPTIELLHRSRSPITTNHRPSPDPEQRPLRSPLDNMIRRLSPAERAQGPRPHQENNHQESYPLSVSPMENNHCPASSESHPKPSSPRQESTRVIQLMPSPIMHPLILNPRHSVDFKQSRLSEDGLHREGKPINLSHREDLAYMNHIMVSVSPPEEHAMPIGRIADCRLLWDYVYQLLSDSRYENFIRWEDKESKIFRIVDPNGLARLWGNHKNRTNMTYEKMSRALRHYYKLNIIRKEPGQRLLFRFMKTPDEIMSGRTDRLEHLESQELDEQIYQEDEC
Chain of ETV1 (P50549 whole entry): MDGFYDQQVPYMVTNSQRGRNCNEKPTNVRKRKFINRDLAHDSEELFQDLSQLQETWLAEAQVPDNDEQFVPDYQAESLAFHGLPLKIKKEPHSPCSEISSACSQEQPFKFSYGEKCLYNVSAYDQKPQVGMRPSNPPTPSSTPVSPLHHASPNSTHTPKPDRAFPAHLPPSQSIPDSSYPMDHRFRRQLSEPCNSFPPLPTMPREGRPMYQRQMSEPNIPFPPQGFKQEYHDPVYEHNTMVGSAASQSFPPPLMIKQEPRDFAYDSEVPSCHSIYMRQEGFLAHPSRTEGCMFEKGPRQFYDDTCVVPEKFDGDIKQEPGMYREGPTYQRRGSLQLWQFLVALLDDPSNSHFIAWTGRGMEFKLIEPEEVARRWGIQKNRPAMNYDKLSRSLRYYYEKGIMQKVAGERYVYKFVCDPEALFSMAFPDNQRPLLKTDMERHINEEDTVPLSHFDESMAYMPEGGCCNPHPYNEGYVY
Chain of ELF4 (Q99607 whole entry): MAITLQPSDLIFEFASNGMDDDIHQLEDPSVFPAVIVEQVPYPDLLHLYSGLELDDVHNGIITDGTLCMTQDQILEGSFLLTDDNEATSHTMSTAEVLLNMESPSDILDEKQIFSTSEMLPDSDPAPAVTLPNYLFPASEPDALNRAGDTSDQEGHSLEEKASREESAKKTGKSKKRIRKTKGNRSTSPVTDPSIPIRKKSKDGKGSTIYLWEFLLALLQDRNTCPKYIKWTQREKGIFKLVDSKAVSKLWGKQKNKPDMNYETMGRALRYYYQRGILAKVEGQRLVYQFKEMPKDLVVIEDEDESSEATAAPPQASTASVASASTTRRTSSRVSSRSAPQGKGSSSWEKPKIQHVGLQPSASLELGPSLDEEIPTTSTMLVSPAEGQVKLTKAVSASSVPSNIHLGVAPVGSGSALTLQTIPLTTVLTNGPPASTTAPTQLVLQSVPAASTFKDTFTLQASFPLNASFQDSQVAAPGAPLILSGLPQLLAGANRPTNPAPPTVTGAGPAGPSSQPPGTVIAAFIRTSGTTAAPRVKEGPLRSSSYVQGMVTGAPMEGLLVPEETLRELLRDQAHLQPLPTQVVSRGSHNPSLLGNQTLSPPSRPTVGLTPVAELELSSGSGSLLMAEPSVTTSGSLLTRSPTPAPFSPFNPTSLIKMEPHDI
Chain of CRX (O43186 whole entry): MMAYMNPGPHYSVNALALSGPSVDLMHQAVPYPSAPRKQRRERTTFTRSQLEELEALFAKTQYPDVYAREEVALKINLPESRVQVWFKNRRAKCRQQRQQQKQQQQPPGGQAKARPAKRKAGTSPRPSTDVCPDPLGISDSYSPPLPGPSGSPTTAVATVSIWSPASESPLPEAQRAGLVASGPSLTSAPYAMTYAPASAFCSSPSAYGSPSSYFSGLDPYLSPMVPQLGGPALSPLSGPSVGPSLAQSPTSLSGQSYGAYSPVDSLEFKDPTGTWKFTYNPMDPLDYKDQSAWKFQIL
Chain of HSF1 (Q00613 whole entry): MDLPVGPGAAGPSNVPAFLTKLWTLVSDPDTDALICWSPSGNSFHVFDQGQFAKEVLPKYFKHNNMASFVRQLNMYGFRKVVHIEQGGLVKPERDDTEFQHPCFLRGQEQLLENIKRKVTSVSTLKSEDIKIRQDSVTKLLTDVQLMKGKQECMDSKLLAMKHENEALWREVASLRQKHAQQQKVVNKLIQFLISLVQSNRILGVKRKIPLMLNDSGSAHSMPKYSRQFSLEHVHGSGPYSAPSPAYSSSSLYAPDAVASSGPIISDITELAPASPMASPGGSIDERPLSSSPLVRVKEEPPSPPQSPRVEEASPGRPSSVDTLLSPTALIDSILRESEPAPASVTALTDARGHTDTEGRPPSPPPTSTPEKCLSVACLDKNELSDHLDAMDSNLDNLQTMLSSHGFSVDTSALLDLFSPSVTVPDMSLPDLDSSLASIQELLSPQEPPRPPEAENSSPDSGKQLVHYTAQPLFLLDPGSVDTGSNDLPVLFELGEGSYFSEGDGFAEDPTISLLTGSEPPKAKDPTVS
Chain of ETV5 (P41161 whole entry): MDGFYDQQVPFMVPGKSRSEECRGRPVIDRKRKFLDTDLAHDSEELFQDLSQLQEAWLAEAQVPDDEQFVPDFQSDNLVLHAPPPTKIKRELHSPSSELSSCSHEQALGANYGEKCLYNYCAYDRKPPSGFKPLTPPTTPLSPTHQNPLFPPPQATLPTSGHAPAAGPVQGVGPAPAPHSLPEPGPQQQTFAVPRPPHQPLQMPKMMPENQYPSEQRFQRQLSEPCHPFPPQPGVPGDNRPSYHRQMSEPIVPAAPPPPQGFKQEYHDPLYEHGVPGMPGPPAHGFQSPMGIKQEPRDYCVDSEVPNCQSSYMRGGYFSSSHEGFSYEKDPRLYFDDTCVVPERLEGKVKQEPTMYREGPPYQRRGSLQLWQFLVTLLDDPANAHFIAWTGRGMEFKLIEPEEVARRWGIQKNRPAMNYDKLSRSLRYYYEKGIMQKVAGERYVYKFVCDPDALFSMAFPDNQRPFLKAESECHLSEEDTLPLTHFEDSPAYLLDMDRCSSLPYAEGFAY

TACAAT
binding signal (FEV): 1.29 fold enrichment (6-mer frequency, TF over GST control)
binding signal (ETV5): 1.3 fold enrichment (6-mer frequency, TF over GST control)
binding signal (HSF1): 1.32 fold enrichment (6-mer frequency, TF over GST control)
binding signal (SPIC): 1.25 fold enrichment (6-mer frequency, TF over GST control)
binding signal (ELF4): 1.26 fold enrichment (6-mer frequency, TF over GST control)
binding signal (ELK4): 1.47 fold enrichment (6-mer frequency, TF over GST control)
binding signal (ETV2): 1.31 fold enrichment (6-mer frequency, TF over GST control)
binding signal (ELF3): 1.36 fold enrichment (6-mer frequency, TF over GST control)
binding signal (CRX): 1.44 fold enrichment (6-mer frequency, TF over GST control)
binding signal (ETV1): 1.33 fold enrichment (6-mer frequency, TF over GST control)
binding signal (ERF): 1.31 fold enrichment (6-mer frequency, TF over GST control)
binding signal (ETV3L): 1.25 fold enrichment (6-mer frequency, TF over GST control)
binding signal (ETS2): 1.34 fold enrichment (6-mer frequency, TF over GST control)
binding signal (SPDEF): 1.28 fold enrichment (6-mer frequency, TF over GST control)
binding signal (ETV7): 1.24 fold enrichment (6-mer frequency, TF over GST control)
binding signal (ELF5): 1.24 fold enrichment (6-mer frequency, TF over GST control)
binding signal (ETV3): 1.28 fold enrichment (6-mer frequency, TF over GST control)
binding signal (ETV6): 1.26 fold enrichment (6-mer frequency, TF over GST control)
